Results on 17 molecules are retold here after PubChem BioAssay.

A short description of assay [1]: sensitizers of A549 cells to miR-34 induction, primary screen, imaging, A549 dox-inducible miR-34, nuclei and caspase counts (AID 1347080). Conditions: A549 miR-34 inducible, Hoechst nuclei count, 48 h.
Assay [2] in a line: survival rescue of mitochondrial mutant cells in low glucose, primary screen, MELAS cybrids, Rieske KO mouse fibroblasts, CellTiter-Glo (AID 1508586;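 active = mean z-score across replicates of 1.96 or higher in either the MELAS or the Rieske mutant cell line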;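 note: z relative to plate mean and SD of compound and empty wells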).
Assay [3] relates to Hepatitis C virus NS3 helicase. Put plainly: HCV NS3 helicase inhibitors, primary screen, biochemical, fluorescence polarization, LOPAC1280 library (AID 687035; in the data active = inhibition above about 37%). Conditions: Purified HCV NS3 helicase, Cy5-dT15 ssDNA binding fluorescence polarization; stronger effect = higher value; concentration not given here.
Assay [4] can be described thus: Cy5 fluorescence quenching or enhancement artefacts, artefact control for HCV NS3 helicase inhibitor project, biochemical, LOPAC1280 (AID 687037; call rule not given here). Conditions: Cy5-DNA-NS3h complex fluorescence interference counterscreen.
Assay [5] is described as follows: phospholipid biosynthesis inhibitors in animal cells, primary screen, cell-based, LOPAC library, screen 4 (AID 1347384; call rule not given here). Conditions: phospholipid biosynthesis inhibition screen, at 10 µM.
Assay [6] in a line: viability rescue of complex I mutant cybrids, primary screen, cell-based, galactose medium, ATP luminescence (AID 1645843;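 active = z-score of at least 1.8 in each of two replicates, scored against plate mean and spread of sample wells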;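 note: positive z means more ATP and so rescue of galactose-driven cybrid death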). Conditions: complex I mutant cybrid cells, 72 h, stronger effect = higher value.
The mark [7] stands for this setting: measured here: relative caspase fold change +Dox/-Dox.
Setting [8] is: measured here: total cells with miR-34 induction, stronger effect = lower value.
The mark [9] stands for this setting: measured here: total cells without miR-34 induction.
Where [10] appears, read: MELAS cybrid survival, CellTiter-Glo 48 h, stronger effect = higher value.
Setting [11] is: Rieske KO mouse fibroblast survival, CellTiter-Glo 72 h.
[12] abbreviates: stronger effect = lower value, cell number ratio, induced over uninduced.

“And” between values parts separate entries of the source, which are not always exact repeats. Identical values can stand only once. The source made the active and inactive calls.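 Rule for the calls, unless noted: active = compounds whose cell count with miR-34 switched on is under 0.7 times the count with it off; inactive = the rest.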

In the case of `COC1=C[C@@H]2C3Cc4ccc(OC)c(O)c4[C@]2(CCN3C)CC1=O`, the fold change in assay [1] (stronger effect = lower value) was 0.895 (inactive); in assay [1] (setting [7]), 0.909. The results for the cell count in assay [1] (setting [8]) and in assay [1] (setting [9]) were 8920 and 9970, respectively. The z-score was -0.311 (inactive) in assay [2] (setting [10]) and 0.879 in assay [2] (setting [11]).
For `O=c1[nH]c2ccc(Cl)cc2c(NC2CN3CCC2CC3)c1-c1nc2ccccc2[nH]1` (stereo not drawn), the fold change is 0.941 (inactive) in assay [1] (setting [12]) and 1.09 in assay [1] (setting [7]). For the same molecule, the values for the cell count in assay [1] (setting [8]) and in assay [1] (setting [9]) were 1120 and 1200, respectively. Also, the z-score was 1.28 (inactive) in assay [2] (setting [10]) and -3.49 in assay [2] (setting [11]).
On to `Clc1ccc(C(Cn2ccnc2)OCc2c(Cl)cccc2Cl)c(Cl)c1` (stereo not drawn), for which the fold change in assay [1] (setting [12]) is 0.876 (inactive) and 0.926 (inactive); in assay [1] (setting [7]) it was 1.06 and 1.05. Also, the cell count in assay [1] (setting [8]) was 8420 and 7330; in assay [1] (setting [9]), 9620 and 7910. The z-score in assay [2] (setting [10]) is -0.214 (inactive) and 1.01 (inactive); in assay [2] (setting [11]), -1.26 and 0.334.
As for `CN(C)C1C(=O)C(C(N)=O)=C(O)[C@@]2(O)C(=O)C3=C(O)c4c(O)cccc4[C@@](C)(O)[C@H]3C(O)[C@@H]12` (stereo partly drawn), the results for the fold change in assay [1] (setting [12]) and in assay [1] (setting [7]) were 0.897 (inactive) and 0.837, respectively. Further, the cell count came out at 7930 in assay [1] (setting [8]) and 8840 in assay [1] (setting [9]). The z-score was -0.21 (inactive) in assay [2] (setting [10]) and 0.479 in assay [2] (setting [11]).
Consider `C=C[C@H]1CN2CCC1C[C@H]2C(O)c1ccnc2ccccc12` (stereo partly drawn), for which the fold change is 0.935 (inactive) in assay [1] (setting [12]) and 0.691 in assay [1] (setting [7]). The values for the cell count in assay [1] (setting [8]) and in assay [1] (setting [9]) were 8540 and 9140, respectively. The z-score in assay [2] (setting [10]) was -0.21 (inactive); in assay [2] (setting [11]), 0.792.
Take `O=[N+]([O-])C=Cc1ccc2c(c1)OCO2`: the fold change is 0.859 (inactive) in assay [1] (setting [12]) and 0.554 in assay [1] (setting [7]). Moreover, the values for the cell count in assay [1] (setting [8]) and in assay [1] (setting [9]) were 5450 and 6350, respectively. Also, the z-score was 0.246 (inactive) in assay [2] (setting [10]) and -0.259 in assay [2] (setting [11]).
As for `Cc1c(N)nc(C(CC(N)=O)NCC(N)C(N)=O)nc1C(=O)NC(C(=O)NC(C)C(O)C(C)C(=O)NC(C(=O)NCCc1nc(-c2nc(C(=O)NCCC[S+](C)C)cs2)cs1)C(C)O)C(OC1OC(CO)C(O)C(O)[C@H]1OC1OC(CO)C(O)C(OC(N)=O)C1O)c1cnc[nH]1` (stereo partly drawn), the fold change is 1.05 (inactive) in assay [1] (setting [12]) and 0.471 in assay [1] (setting [7]). Further, the cell count in assay [1] (setting [8]) turned out to be 3100; in assay [1] (setting [9]), 2960. For the same molecule, the figures for the z-score in assay [2] (setting [10]) and in assay [2] (setting [11]) were -0.352 (inactive) and -0.104, respectively.
On to `CC(=Cc1csc(C)n1)C1CC2OC2CCCC(C)C(O)C(C)C(=O)C(C)(C)C(O)CC(=O)O1` (stereo not drawn), for which the fold change was 1.08 (inactive) in assay [1] (setting [12]) and 1.17 in assay [1] (setting [7]). The cell count in assay [1] (setting [8]) stood at 1520; in assay [1] (setting [9]) it was 1410. The values for the z-score in assay [2] (setting [10]) and in assay [2] (setting [11]) were 1.25 (inactive) and 0.224, respectively.
As to `CCN1C[C@]2(OC(=O)c3ccccc3NC(C)=O)CCC(OC)[C@]34C1C(C[C@H]23)[C@@]1(O)CC(OC)[C@H]2C[C@H]4[C@]1(O)C2OC` (stereo partly drawn), the fold change in assay [1] (stronger effect = lower value) is 0.952 (inactive); in assay [1] (setting [7]), 0.833. The cell count in assay [1] (setting [8]) was 7310; in assay [1] (setting [9]) it was 7680. The z-score in assay [2] (setting [10]) is -0.466 (inactive); in assay [2] (setting [11]), -0.118.
For `O=c1ccc2cc(OC3OC(CO)C(O)C(O)C3O)c(O)cc2o1` (stereo not drawn), the fold change was 0.961 (inactive) in assay [1] (setting [12]) and 0.851 in assay [1] (setting [7]). Moreover, the cell count stood at 9070 in assay [1] (setting [8]) and 9440 in assay [1] (setting [9]). Further, the z-score is -0.23 (inactive) in assay [2] (setting [10]) and 0.0251 in assay [2] (setting [11]).
`C=CC[C@@]1(O)CC[C@H]2[C@@H]3CCC4=CC(=O)CCC4=C3C=C[C@@]21C`: the fold change in assay [1] (setting [12]) is 0.88 (inactive); in assay [1] (setting [7]), 0.451. Also, the values for the cell count in assay [1] (setting [8]) and in assay [1] (setting [9]) were 7350 and 8350, respectively. Also, the z-score was -0.295 (inactive) in assay [2] (setting [10]) and -0.164 in assay [2] (setting [11]).
On to `CC(C)(C)[C@@]1(O)C[C@@H]2OC(=O)C[C@@]23C(=O)O[C@H]2OC(=O)C(O)C213` (stereo partly drawn), for which the results for the fold change in assay [1] (setting [12]) and in assay [1] (setting [7]) were 0.894 (inactive) and 1.49, respectively. For the same molecule, the cell count in assay [1] (setting [8]) amounted to 8490; in assay [1] (setting [9]), 9500. Further, the z-score is -0.286 (inactive) in assay [2] (setting [10]) and 0.895 in assay [2] (setting [11]).
For the molecule `CC1CCCC=C[C@@H]2CC(O)C[C@H]2C(O)C=CC(=O)O1` (stereo partly drawn), the fold change in assay [1] (setting [12]) was 1.09 (inactive); in assay [1] (setting [7]) it was 1.21. In addition, the cell count is 2230 in assay [1] (setting [8]) and 2050 in assay [1] (setting [9]). Besides, the z-score in assay [2] (setting [10]) was 4.01 (active); in assay [2] (setting [11]) it was -2.64.
In the case of `N=C(N)c1ccc(CS(=O)(=O)F)cc1`, the inhibition in assay [3] was -2% (inactive). For the same molecule, the fluorescence ratio (interference) in assay [4] is 1 (inactive). Further, the fold change in assay [1] (stronger effect = lower value) was 1.04 (inactive); in assay [1] (setting [7]), 1.07. The cell count in assay [1] (setting [8]) was 11100; in assay [1] (setting [9]), 10700. In assay [5], the outcome was inactive. The z-score in assay [6] was 0.445 (inactive).
On to `O=C1/C(=C/c2ccccc2)C[C@@]2(O)[C@H]3Cc4ccc(O)c5c4[C@@]2(CCN3CC2CC2)[C@H]1O5`, for which the inhibition in assay [3] is -4% (inactive). Moreover, the fluorescence ratio (interference) in assay [4] is 1 (inactive). For the same molecule, the results for the fold change in assay [1] (stronger effect = lower value) and in assay [1] (setting [7]) were 1.23 (inactive) and 1.39, respectively. Further, the cell count amounted to 588 in assay [1] (setting [8]) and 478 in assay [1] (setting [9]). In assay [5], the outcome was inactive. Further, the z-score in assay [6] was -1 (inactive).
Regarding `CC(C)[C@@]12OC1C1O[C@]13[C@]1(OC1C[C@@H]1C4=C(CC[C@@]13C)C(=O)OC4)C2O` (stereo partly drawn), the fold change in assay [1] (setting [12]) is 0.989 (inactive); in assay [1] (setting [7]), 0.482. The cell count in assay [1] (setting [8]) was 1650; in assay [1] (setting [9]), 1670. The values for the z-score in assay [2] (setting [10]) and in assay [2] (setting [11]) were 1.17 (inactive) and -0.457, respectively.
For the molecule `C[C@H](N)Cc1cccc(C(F)(F)F)c1`, the inhibition in assay [3] was -3% (inactive). Moreover, the fluorescence ratio (interference) in assay [4] is 1 (inactive). In addition, the values for the fold change in assay [1] (stronger effect = lower value) and in assay [1] (setting [7]) were 0.951 (inactive) and 1.01, respectively. In addition, the figures for the cell count in assay [1] (setting [8]) and in assay [1] (setting [9]) were 10400 and 11000, respectively. Further, in assay [5], the result was inactive. Moreover, in assay [6], the z-score is 0.04 (inactive).
